{
  "source": "PubChem BioAssay AID493243",
  "about": "(Broad Institute, 2011)",
  "note": "Unmarked numbers belong to inactive results. Calls of active or inactive are those of the source. The rule behind the calls is not given here.",
  "data": [
    {"assay": "GFP fluorescence signal inhibitors, dose response, artefact control, biochemical, plate reader, dry powder (AID 493243)", "settings": "GFP fluorescence counter-screen; series mostly up to 35 µM; activity change, negative = inhibition: at the top concentration", "units": {"activity change, negative = inhibition": "%"}, "values": [
      {"smiles": "Nc1cn(-c2ccccc2)nc1-c1ccc(F)cc1", "activity change, negative = inhibition": 1.12},
      {"smiles": "Cn1nc(-c2ccccn2)nc2c(=O)n(C)c(=O)nc1-2", "AC50": "752 nM (active)"},
      {"smiles": "Cc1ccccc1-n1ncc2c([N+](=O)[O-])cc([N+](=O)[O-])cc21", "AC50": "9400 nM (active)"},
      {"smiles": "Cc1oc2c(c1C(=O)NCc1ccccn1)C(=O)c1ccccc1C2=O", "AC50": "1040 nM (active)"},
      {"smiles": "Cc1oc2c(c1C(=O)NCc1cccnc1)C(=O)c1ccccc1C2=O", "AC50": "3570 nM (active)"}
    ]}
  ]
}
